Assay in all cases: DAPPL (digital affinity profiling via proximity ligation, sequencing); 10 mM Tris-HCl pH 7.5, 50 mM NaCl, 1 mM DTT, 4% glycerol, room temperature, 30 min; GST-TFs on glutathione beads, 16-mer random dsDNA library, 0.1% formaldehyde crosslink after washing; high values mean tight binding
What all share (settings): protein: recombinant; tags: N-terminal GST; dsDNA, one strand shown

The target of one experiment is T1, FLI1 (Homo sapiens, UniProt Q01543 1-452).
T1 sequence: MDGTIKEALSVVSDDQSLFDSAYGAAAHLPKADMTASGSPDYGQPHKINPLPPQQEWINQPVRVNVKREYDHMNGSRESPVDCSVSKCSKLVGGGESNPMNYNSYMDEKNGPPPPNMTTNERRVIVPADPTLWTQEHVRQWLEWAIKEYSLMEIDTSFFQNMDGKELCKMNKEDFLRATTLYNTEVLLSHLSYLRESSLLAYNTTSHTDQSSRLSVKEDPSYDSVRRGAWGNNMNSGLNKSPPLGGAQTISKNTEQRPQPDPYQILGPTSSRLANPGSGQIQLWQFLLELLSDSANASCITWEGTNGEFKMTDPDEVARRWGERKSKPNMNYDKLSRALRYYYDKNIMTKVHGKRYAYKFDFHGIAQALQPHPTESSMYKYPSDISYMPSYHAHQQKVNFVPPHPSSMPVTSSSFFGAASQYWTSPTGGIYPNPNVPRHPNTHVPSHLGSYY
The gist of the method:
(§1)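 Sequencing on an Illumina NextSeq500 followed washing, crosslinking with 0.1% formaldehyde, proximity ligation (BsaI/T4 ligase, 1 h, 37 °C) and PCR amplification of pools that had been incubated for 30 min at room temperature with 200 nmole of a random double-stranded 16-mer DNA library in Tris/NaCl/DTT/glycerol buffer. Each pool held DNA-barcoded human transcription factors, expressed in yeast as GST fusions and captured on glutathione beads, plus a tag-only sample. Binding signal is a hexamer's read frequency for a factor divided by its frequency in the tag-only sample.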

The target of the next experiment is T2, ELK1 (Homo sapiens, UniProt P19419 1-428).
T2 sequence: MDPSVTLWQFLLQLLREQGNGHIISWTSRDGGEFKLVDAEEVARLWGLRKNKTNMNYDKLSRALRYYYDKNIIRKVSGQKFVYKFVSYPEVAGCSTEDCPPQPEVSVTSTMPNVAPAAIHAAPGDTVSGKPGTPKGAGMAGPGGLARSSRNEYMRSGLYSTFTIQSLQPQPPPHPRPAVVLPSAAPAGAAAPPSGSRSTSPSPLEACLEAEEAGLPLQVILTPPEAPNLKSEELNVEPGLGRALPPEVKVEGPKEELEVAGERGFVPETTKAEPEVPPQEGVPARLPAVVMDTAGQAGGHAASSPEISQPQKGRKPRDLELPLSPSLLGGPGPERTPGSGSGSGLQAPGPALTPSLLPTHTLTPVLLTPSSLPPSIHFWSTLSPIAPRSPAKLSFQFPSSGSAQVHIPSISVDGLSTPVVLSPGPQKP
The gist of the method:
as §1

The next experiment concerns the target T3, GABPA (Homo sapiens, UniProt Q06546 1-454).
T3 sequence: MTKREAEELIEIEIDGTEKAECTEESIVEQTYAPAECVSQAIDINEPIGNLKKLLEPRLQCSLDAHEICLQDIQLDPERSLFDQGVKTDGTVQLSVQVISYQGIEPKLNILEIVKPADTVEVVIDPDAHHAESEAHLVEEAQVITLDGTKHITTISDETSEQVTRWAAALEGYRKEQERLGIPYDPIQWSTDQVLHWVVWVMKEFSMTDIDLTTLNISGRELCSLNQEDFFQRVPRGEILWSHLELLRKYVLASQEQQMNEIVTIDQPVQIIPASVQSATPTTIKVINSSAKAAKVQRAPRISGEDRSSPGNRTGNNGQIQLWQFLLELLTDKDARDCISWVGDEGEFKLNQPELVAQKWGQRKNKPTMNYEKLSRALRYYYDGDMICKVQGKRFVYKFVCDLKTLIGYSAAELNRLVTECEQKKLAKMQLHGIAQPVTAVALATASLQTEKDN
In outline: as §1

The next experiment deals with T4, ERG (Homo sapiens, UniProt P11308 1-479).
T4 sequence: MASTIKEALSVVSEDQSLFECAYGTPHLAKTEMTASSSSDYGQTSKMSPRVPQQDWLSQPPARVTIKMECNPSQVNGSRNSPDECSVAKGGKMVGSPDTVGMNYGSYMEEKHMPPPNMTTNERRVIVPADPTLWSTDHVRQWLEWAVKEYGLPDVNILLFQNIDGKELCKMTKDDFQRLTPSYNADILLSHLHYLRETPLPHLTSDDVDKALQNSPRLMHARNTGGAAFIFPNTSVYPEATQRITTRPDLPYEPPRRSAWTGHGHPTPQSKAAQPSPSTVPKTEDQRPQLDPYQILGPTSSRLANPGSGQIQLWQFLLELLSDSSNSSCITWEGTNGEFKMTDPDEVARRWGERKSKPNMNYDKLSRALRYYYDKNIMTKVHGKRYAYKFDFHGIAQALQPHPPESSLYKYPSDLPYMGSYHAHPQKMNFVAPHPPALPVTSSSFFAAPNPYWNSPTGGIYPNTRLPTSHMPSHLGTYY
In outline:
as §1

The next experiment addresses ELF1 (Homo sapiens, UniProt P32519 1-619). In outline:
as §1

A further experiment has as its target T5, EHF (Homo sapiens, UniProt Q9NZC4 1-300).
T5 sequence: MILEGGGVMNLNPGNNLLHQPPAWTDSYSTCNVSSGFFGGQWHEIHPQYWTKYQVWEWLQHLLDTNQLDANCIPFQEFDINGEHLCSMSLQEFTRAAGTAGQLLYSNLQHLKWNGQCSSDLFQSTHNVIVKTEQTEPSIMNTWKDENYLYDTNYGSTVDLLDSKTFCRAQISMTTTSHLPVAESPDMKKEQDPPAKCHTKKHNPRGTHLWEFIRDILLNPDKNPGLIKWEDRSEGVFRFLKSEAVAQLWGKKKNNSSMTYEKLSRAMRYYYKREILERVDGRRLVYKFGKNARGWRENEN
The gist of the method: as §1

The next experiment concerns the target SPI1 (Homo sapiens, UniProt P17947 1-270). In outline: as §1
A further experiment concerns the target T6, ELK3 (Homo sapiens, UniProt P41970 1-407).
T6 sequence: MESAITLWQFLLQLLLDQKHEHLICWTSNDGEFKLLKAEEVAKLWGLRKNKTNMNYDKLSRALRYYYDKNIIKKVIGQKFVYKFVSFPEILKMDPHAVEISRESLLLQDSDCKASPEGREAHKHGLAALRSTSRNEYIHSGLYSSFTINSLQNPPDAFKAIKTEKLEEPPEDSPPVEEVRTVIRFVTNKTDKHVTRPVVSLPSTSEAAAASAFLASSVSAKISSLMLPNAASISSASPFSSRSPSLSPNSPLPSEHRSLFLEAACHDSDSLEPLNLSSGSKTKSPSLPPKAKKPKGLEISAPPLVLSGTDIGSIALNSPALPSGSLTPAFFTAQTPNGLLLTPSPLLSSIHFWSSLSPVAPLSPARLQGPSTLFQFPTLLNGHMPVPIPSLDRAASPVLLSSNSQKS
The gist of the method: as §1

The next experiment has as its target T7, FEV (Homo sapiens, UniProt Q99581 1-238).
T7 sequence: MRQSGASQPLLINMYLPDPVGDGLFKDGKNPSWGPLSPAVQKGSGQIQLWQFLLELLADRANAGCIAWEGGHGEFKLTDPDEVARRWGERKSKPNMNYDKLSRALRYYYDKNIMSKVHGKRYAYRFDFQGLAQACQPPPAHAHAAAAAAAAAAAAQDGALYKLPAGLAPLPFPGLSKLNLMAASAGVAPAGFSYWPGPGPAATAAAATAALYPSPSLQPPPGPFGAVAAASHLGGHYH
In outline:
as §1

Another experiment concerns the target ETV5 (Homo sapiens, UniProt P41161 1-510). The gist of the method:
as §1

For a further experiment, the target named is T8, SPIC (Homo sapiens, UniProt Q8N5J4 1-248).
T8 sequence: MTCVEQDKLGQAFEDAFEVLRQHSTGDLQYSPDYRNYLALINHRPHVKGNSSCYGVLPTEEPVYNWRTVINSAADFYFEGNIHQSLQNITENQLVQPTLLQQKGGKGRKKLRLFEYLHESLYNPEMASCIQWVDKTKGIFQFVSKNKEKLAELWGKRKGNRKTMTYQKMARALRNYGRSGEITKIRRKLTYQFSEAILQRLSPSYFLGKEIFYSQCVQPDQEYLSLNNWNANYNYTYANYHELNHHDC
The gist of the method:
as §1

Another experiment concerns the target ELF4 (Homo sapiens, UniProt Q99607 1-663). In outline: as §1
The next experiment deals with T9, ELK4 (Homo sapiens, UniProt P28324-2 1-405).
T9 sequence: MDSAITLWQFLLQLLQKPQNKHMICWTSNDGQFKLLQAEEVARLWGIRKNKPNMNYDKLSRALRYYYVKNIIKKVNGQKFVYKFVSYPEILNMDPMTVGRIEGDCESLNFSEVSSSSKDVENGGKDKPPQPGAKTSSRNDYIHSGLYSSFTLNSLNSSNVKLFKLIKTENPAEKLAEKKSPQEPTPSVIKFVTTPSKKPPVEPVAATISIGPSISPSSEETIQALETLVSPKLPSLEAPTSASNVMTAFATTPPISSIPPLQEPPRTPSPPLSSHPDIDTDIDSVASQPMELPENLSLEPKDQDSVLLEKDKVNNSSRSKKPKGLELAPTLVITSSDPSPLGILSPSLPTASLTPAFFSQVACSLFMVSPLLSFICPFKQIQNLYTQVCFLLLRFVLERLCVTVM
In outline: as §1

The next experiment deals with T10, ETV2 (Homo sapiens, UniProt O00321 1-342).
T10 sequence: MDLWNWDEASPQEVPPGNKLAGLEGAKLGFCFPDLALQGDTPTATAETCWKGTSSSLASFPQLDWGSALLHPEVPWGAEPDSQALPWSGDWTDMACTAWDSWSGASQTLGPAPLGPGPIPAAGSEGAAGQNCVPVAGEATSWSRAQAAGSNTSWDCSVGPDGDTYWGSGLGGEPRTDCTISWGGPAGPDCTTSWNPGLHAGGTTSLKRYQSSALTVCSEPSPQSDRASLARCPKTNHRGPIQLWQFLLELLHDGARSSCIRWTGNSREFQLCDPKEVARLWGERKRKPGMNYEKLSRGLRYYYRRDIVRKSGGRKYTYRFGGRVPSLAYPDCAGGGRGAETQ
The gist of the method:
as §1

Another experiment deals with T11, ELF3 (Homo sapiens, UniProt P78545 1-371).
T11 sequence: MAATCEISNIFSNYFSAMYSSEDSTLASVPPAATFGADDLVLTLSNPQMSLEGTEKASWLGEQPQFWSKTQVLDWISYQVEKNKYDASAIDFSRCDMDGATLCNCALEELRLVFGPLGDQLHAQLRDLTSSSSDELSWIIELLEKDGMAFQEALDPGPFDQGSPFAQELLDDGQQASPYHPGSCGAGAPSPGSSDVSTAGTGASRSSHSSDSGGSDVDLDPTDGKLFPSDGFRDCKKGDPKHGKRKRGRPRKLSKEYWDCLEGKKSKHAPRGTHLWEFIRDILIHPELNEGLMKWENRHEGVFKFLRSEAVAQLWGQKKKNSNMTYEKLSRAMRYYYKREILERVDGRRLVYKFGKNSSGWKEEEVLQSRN
In outline:
as §1

The next experiment addresses ETV1 (Homo sapiens, UniProt P50549 1-477). The gist of the method: as §1
In a further experiment the target is SPIB (Homo sapiens, UniProt Q01892 1-262). The gist of the method:
as §1

Sequence of ELF1 (P32519 whole entry): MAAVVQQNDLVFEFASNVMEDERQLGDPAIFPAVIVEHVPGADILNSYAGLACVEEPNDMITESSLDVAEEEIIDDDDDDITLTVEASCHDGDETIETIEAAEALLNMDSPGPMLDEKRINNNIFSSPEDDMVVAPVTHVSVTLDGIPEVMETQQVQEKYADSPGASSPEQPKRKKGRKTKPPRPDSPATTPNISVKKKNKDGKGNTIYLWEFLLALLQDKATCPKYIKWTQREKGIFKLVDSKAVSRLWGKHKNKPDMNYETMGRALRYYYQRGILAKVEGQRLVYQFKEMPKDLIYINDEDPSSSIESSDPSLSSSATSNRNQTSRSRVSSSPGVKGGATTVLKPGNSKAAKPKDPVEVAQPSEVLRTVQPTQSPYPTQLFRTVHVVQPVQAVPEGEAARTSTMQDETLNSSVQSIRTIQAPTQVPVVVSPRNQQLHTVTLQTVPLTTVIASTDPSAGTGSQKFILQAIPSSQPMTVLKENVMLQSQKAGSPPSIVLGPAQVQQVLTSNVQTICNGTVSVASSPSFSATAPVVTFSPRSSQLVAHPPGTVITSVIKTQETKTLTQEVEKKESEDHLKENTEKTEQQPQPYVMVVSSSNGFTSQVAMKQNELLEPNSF
Sequence of ELF4 (Q99607 whole entry): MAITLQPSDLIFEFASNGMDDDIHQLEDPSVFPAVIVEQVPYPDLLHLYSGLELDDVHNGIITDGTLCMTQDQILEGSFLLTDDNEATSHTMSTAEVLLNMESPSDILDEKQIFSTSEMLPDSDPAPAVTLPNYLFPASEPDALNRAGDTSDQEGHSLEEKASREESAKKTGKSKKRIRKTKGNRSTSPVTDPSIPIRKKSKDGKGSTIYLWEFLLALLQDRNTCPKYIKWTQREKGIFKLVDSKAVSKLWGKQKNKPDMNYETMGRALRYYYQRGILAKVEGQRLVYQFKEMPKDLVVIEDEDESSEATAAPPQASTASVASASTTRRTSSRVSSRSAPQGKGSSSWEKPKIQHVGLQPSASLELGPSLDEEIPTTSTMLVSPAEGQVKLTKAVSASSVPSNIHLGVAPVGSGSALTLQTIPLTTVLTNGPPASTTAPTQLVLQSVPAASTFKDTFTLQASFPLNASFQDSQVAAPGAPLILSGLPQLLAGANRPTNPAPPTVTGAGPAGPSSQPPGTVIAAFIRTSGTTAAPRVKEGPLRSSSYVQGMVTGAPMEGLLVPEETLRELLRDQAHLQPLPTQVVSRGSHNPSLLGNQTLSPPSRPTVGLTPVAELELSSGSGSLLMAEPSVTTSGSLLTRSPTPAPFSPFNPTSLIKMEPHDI
Sequence of ETV5 (P41161 whole entry): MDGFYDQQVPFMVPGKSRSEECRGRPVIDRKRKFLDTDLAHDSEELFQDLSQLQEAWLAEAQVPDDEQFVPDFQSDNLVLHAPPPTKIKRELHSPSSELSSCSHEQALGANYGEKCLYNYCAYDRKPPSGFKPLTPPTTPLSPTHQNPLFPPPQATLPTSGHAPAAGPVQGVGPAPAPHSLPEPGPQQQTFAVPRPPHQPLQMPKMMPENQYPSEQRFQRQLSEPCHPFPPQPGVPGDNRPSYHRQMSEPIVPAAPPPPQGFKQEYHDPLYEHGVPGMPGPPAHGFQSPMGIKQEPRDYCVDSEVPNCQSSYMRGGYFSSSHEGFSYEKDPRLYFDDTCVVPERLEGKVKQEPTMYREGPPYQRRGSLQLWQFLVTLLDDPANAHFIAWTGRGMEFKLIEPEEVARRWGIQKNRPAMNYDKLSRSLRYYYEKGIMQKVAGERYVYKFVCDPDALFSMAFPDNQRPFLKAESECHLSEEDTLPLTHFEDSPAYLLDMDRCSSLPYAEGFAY
Sequence of ETV1 (P50549 whole entry): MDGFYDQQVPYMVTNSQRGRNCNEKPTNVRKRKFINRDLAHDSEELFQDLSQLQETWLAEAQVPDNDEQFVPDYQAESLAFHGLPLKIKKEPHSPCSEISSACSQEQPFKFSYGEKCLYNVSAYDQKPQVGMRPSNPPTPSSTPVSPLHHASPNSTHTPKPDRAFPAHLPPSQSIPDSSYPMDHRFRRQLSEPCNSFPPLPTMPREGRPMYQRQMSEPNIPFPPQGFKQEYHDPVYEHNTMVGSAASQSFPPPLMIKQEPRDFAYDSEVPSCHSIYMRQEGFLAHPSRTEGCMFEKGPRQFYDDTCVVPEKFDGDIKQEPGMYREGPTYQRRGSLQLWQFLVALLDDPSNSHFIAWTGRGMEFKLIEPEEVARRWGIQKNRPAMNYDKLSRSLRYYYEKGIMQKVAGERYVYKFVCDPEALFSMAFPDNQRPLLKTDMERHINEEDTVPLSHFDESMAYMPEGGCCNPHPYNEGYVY
Sequence of SPIB (Q01892 whole entry): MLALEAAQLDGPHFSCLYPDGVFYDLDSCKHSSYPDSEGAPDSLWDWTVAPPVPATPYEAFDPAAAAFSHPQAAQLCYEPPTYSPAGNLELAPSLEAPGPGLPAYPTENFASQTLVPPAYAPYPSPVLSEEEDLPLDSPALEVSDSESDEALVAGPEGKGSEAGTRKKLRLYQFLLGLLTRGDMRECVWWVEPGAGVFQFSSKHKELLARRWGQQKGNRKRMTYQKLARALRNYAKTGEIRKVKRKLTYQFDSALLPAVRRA

For the sequence GCCCCC, the binding signal in the experiment with FLI1 was 1.06 fold enrichment (6-mer frequency, TF over GST control); in the experiment with ELK1, 1.02 fold enrichment (6-mer frequency, TF over GST control); with GABPA, 1.15 fold enrichment (6-mer frequency, TF over GST control); with ERG, 1.03 fold enrichment (6-mer frequency, TF over GST control); with ELF1, 1.15 fold enrichment (6-mer frequency, TF over GST control); with EHF, 1.13 fold enrichment (6-mer frequency, TF over GST control). The binding signal in the experiment with SPI1 is 1.12 fold enrichment (6-mer frequency, TF over GST control); in the experiment with ELK3, 1.06 fold enrichment (6-mer frequency, TF over GST control); in the experiment with FEV, 1.13 fold enrichment (6-mer frequency, TF over GST control); in the experiment with ETV5 it was 1.06 fold enrichment (6-mer frequency, TF over GST control); in the experiment with SPIC, 1.26 fold enrichment (6-mer frequency, TF over GST control); with ELF4 it was 1.11 fold enrichment (6-mer frequency, TF over GST control). Further, the binding signal in the experiment with ELK4 was 1.18 fold enrichment (6-mer frequency, TF over GST control); with ETV2 it was 1.23 fold enrichment (6-mer frequency, TF over GST control); with ELF3, 1.2 fold enrichment (6-mer frequency, TF over GST control); with ETV1 it was 1.1 fold enrichment (6-mer frequency, TF over GST control).
With TGTCTG, the binding signal is 1 fold enrichment (6-mer frequency, TF over GST control) in the experiment with FLI1; 1.1 fold enrichment (6-mer frequency, TF over GST control) with ELK1; 1.11 fold enrichment (6-mer frequency, TF over GST control) with GABPA; 1.05 fold enrichment (6-mer frequency, TF over GST control) with ERG; 1.06 fold enrichment (6-mer frequency, TF over GST control) in the experiment with ELF1; 1.17 fold enrichment (6-mer frequency, TF over GST control) with SPI1. The binding signal was 1.16 fold enrichment (6-mer frequency, TF over GST control) with SPIB; 1.15 fold enrichment (6-mer frequency, TF over GST control) with FEV; 1.09 fold enrichment (6-mer frequency, TF over GST control) in the experiment with ETV5; 1.33 fold enrichment (6-mer frequency, TF over GST control) with SPIC; 1.04 fold enrichment (6-mer frequency, TF over GST control) in the experiment with ELF4; 1.02 fold enrichment (6-mer frequency, TF over GST control) with ELK4. Moreover, the binding signal was 1.21 fold enrichment (6-mer frequency, TF over GST control) with ETV2; 1.21 fold enrichment (6-mer frequency, TF over GST control) with ELF3; 1.04 fold enrichment (6-mer frequency, TF over GST control) with ETV1.

The values above are taken from publication PMC7862700, “An all-to-all approach to the identification of sequence-specific readers for epigenetic DNA modifications on cytosine”.
